Reference: the antibiotic and cytotoxicity screens of Wong et al. (2023)
Among all 39,000 compounds or so, about 3,300 (8.5%) were called active. Only a selection was taken, and actives are over-represented in it overall.

These compounds were tested on HepG2 (assay: cytotoxicity call (relative viability < 0.9)). Settings: 10 µM.

Compound | cytotoxicity call
C[C@@H]1CN([C@@H](C)CN=[N+]=[N-])C(=O)c2cc(NC(=O)Nc3ccccc3)ccc2O[C@@H](C)CCCCO[C@H]1CN(C)S(=O)(=O)c1ccc(F)cc1 | active
Cl.Cl.OCCOCCN1CCN(C(c2ccccc2)c2ccc(Cl)cc2)CC1 (stereo unspecified) | inactive
C[C@H](CO)N1C[C@H](C)[C@H](CN(C)Cc2ccc(C(=O)Nc3ccccc3N)cc2)Oc2c(NC(=O)Nc3ccc(F)cc3)cccc2C1=O | inactive
C[C@H](CO)N1C[C@H](C)[C@H](CN(C)S(=O)(=O)c2ccccc2)Oc2ccc(NS(=O)(=O)c3ccc(F)cc3)cc2C1=O | inactive
C[C@@H]1CN([C@H](C)CO)C(=O)c2cc(NS(=O)(=O)c3cn(C)cn3)ccc2O[C@@H](C)CCCCO[C@H]1CN(C)S(=O)(=O)c1cn(C)cn1 | inactive
COc1ccccc1C#Cc1ccc2c(c1)O[C@H](CN(C)Cc1cccnc1)[C@@H](C)CN([C@H](C)CO)S2(=O)=O | active
C[C@H](CO)N1C[C@H](C)[C@@H](CN(C)S(=O)(=O)c2cn(C)cn2)Oc2ccc(NC(=O)Nc3ccccc3)cc2CC1=O | inactive
C[C@H](CO)N1C[C@H](C)[C@H](CN(C)C(=O)Nc2cccc3ccccc23)Oc2ccc(NC(=O)Cn3cnnn3)cc2C1=O | inactive
Cc1noc(C)c1NC(=O)Nc1ccc2c(c1)CC(=O)N([C@H](C)CO)C[C@H](C)[C@@H](CN(C)C(=O)Nc1cccc3ccccc13)O2 | inactive
Cc1cc(C(=O)N2CCCC[C@@H]2CCOc2cccc(CN(C)Cc3cccc4cccnc34)c2)c(=O)[nH]c1C | inactive
C[C@@H]1CN([C@H](C)CO)C(=O)c2cc(NC(=O)Nc3ccc(C(F)(F)F)cc3)ccc2O[C@@H](C)CCCCO[C@H]1CN(C)S(=O)(=O)c1cccs1 | inactive
COc1ccc(CN(C)C[C@@H]2Oc3ccc(NC(=O)Nc4cccc5ccccc45)cc3C(=O)N([C@@H](C)CO)C[C@H]2C)cc1 | inactive
COc1cccc(NC(=O)N(C)C[C@H]2Oc3ncc(Br)cc3C(=O)N([C@H](C)CO)C[C@H]2C)c1 | inactive
COc1ccc(NC(=O)Nc2ccc3c(c2)CC(=O)N([C@@H](C)CO)C[C@@H](C)[C@H](CN(C)Cc2ccc(-c4ccccc4)cc2)O3)cc1 | active
C[C@H](CO)N1C[C@H](C)[C@@H](CN(C)S(C)(=O)=O)Oc2ccc(NS(=O)(=O)c3ccc(Cl)cc3)cc2CC1=O | inactive
COc1ccc(NC(=O)Nc2ccc3c(c2)C(=O)N([C@H](C)CO)C[C@H](C)[C@H](CN(C)C(=O)NC2CCCCC2)OCCCC[C@H](C)O3)cc1 | inactive
CC(C)c1c(O)ccc2c1CC[C@H]1C(C)(C)CCC[C@]21C | active
COc1ccc(CCNC(=O)[C@@]2(Sc3ccc(C)cc3)CC(=O)N(Cc3cc(C(F)(F)F)cc(C(F)(F)F)c3)[C@@H]2c2ccc(CO)cc2I)cc1 | inactive
COc1ccc(S(=O)(=O)Nc2ccc3c(c2)C(=O)N([C@H](C)CO)C[C@H](C)[C@H](CN(C)Cc2ccc4c(c2)OCO4)OCCCC[C@H](C)O3)cc1 | active
CC(C)NC(=O)Nc1ccc2c(c1)C(=O)N([C@@H](C)CO)C[C@H](C)[C@H](CN(C)S(=O)(=O)c1ccc(F)cc1)O2 | inactive
O=C(/C=C/c1cccc(-c2cn(-c3cccc(C(=O)N4CCC5(CC4)C(=O)NCN5c4ccccc4)c3)nn2)c1)NO | inactive
Cc1ccc(S(=O)(=O)N(C)C[C@@H]2Oc3ccc(NC(=O)Cn4cnnn4)cc3CC(=O)N([C@H](C)CO)C[C@@H]2C)cc1 | inactive
Cc1noc(C)c1NC(=O)Nc1ccc2c(c1)C(=O)N([C@H](C)CO)C[C@@H](C)[C@H](CN(C)Cc1ccncc1)OCCCC[C@H](C)O2 | inactive

Compound | cytotoxicity call
Cc1noc(C)c1S(=O)(=O)Nc1ccc2c(c1)C(=O)N([C@H](C)CO)C[C@H](C)[C@@H](CN(C)Cc1ccccc1)O2 | inactive
CO[C@H](CN(C)C(=O)Nc1ccc(C(F)(F)F)cc1)[C@@H](C)CN(Cc1ccccc1Cl)[C@@H](C)CO | inactive
CCCNC(=O)N1C[C@]2(CCN(CC2)S(=O)(=O)c2ccccc2)c2c(n(c3cc(ccc23)OC)C)[C@H]1CO | inactive
NC(=O)c1ccccc1C(N)=O | inactive
C[C@H](CO)N1C[C@H](C)[C@H](CN(C)Cc2ccc(C(F)(F)F)cc2)Oc2ccc(NC(=O)CCCCCC(=O)Nc3ccccc3N)cc2CC1=O | active
C[C@H]1CN([C@@H](C)CO)C(=O)c2c(c3ccccc3n2C)-c2ccccc2CO[C@H]1CN(C)Cc1cccc(F)c1 | inactive
C[C@H](CO)N1C[C@H](C)[C@H](CN(C)Cc2ccc3c(c2)OCO3)OCCCC[C@H](C)Oc2ccc(NC(=O)Nc3ccccc3)cc2C1=O | active
Cn1cnc(S(=O)(=O)N2C[C@@H](O)COC[C@H]3O[C@@H](CC(=O)NCc4cc(F)cc(F)c4)CC[C@@H]32)c1 | inactive
C[C@@H]1CN([C@@H](C)CO)C(=O)c2cc(NC(=O)Cc3ccccc3)ccc2O[C@H]1CN(C)Cc1ccc(Oc2ccccc2)cc1 | inactive
C[C@H]1CN([C@@H](C)CO)C(=O)c2cccc(NS(=O)(=O)c3cn(C)cn3)c2O[C@@H]1CN(C)S(=O)(=O)c1ccc(Cl)cc1 | inactive
C[C@H](CO)N1C[C@H](C)[C@@H](CN(C)Cc2ccc(C(=O)Nc3ccccc3N)cc2)Oc2ccc(NC(=O)Nc3ccc(F)cc3)cc2CC1=O | inactive
C[C@@H]1CCCCO[C@@H](CN(C)C(=O)Nc2cccc3ccccc23)[C@@H](C)CN([C@H](C)CO)C(=O)c2cc(NC(=O)C3CCCCC3)ccc2O1 | inactive
C[C@@H]1CN([C@@H](C)CO)C(=O)c2cc(NC(=O)Nc3ccc(C(F)(F)F)cc3)ccc2O[C@@H](C)CCCCO[C@H]1CN(C)C | inactive
C[C@@H]1CN([C@@H](C)CO)C(=O)c2cc(N(C)C)ccc2O[C@@H](C)CCCCO[C@H]1CN(C)Cc1ccc(C(=O)Nc2ccccc2N)cc1 | inactive
C[C@H]1CCCCO[C@H](CN(C)S(=O)(=O)c2ccc(Cl)cc2)[C@@H](C)CN([C@@H](C)CO)C(=O)c2cc(NC(=O)c3ccncc3)ccc2O1 | inactive
COc1ccccc1C#Cc1cnc2c(c1)C(=O)N([C@H](C)CO)C[C@H](C)[C@@H](CN(C)S(=O)(=O)c1cn(C)cn1)O2 | inactive
O=C(Cc1ccc(-c2ccccc2)cc1)Nc1c(C(=O)Nc2ccc3c(c2)OCCO3)oc2ccccc12 | inactive
O=C(CCCCCNC(=O)OCc1ccc(CO[C@@H]2C[C@H](C3CCCCC3)C=C(C(=O)N3CCCCCCC3)O2)cc1)NO | inactive
COc1ccc(CN(C)C[C@@H]2OCCCC[C@H](C)Oc3ccc(NC(=O)Nc4ccc(F)cc4)cc3C(=O)N([C@H](C)CO)C[C@H]2C)cc1 | inactive
C[C@@H]1CN([C@@H](C)CO)C(=O)c2cc(NS(=O)(=O)c3ccc(Cl)cc3)ccc2O[C@@H]1CN(C)Cc1ccc(-c2ccccc2)cc1 | active
CC(C)=CCCC(C)=CCO | active
C[C@@H]1CCCCO[C@@H](CN(C)C(=O)C2CCCCC2)[C@H](C)CN([C@H](C)CO)C(=O)c2cc(NC(=O)Cc3ccccc3)ccc2O1 | inactive
CC(C)N1C[C@H](C)[C@@H](CN(C)Cc2ccc(Oc3ccccc3)cc2)Oc2c(NC(=O)c3ccncc3)cccc2C1=O | inactive
